Screening data (PubChem)
The list is not random: actives were taken first. Their share in the collection is about 2.3%.
GLD-1 TGE inh – GLD-1-TGE RNA interaction inhibition (C. elegans); Q17339; purified GLD-1 + fluorescein TGE RNA, fluorescence polarization; inhibition, % at 5.96 µM; 320,000 compounds, 0.44% hits; AID 2280;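 active means percent inhibition above a per-plate cutoff, the plate mean of test compounds plus 3 SD, cut at about 30% in these data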
Target sequence (Q17339 whole entry, looked up): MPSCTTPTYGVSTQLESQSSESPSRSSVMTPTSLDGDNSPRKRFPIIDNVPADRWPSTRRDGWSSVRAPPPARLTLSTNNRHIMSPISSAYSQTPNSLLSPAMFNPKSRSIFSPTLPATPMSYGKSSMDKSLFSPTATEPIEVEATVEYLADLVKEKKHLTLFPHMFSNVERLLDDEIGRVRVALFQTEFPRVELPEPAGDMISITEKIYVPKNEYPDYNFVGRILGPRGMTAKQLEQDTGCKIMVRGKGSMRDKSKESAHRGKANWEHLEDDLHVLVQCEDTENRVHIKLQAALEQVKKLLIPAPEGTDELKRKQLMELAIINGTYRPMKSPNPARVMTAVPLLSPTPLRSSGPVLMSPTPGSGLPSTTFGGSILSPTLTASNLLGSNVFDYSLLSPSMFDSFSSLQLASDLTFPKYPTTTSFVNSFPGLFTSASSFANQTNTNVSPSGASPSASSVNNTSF
Mcl1-Noxa inh – Mcl-1/Noxa interaction inhibition; 220,000 compounds, 1.5% hits; inhibition, % at 21.7 µM; Q07820; TR-FRET Mcl-1/Noxa peptide binding, 2 h;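 active means compounds that cut the protein-peptide binding signal by more than 50% relative to plate controls in a single-dose test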;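 further: His-tagged Mcl-1 with rhodamine Noxa BH3 peptide and terbium anti-His antibody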
MCL1 BIM primary – MCL1-BIM-BH3 interaction inhibition (human); AID 2057; Q07820; 320,000 compounds, 0.68% hits; inhibition, % at 10.9 µM; GST-MCL1 / FITC-Bim-BH3 fluorescence polarization;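 active means inhibition above the mean inhibition of all tested compounds plus 3 SD, set per campaign, cut at about 40% in these data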;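 further: higher means more loss of mP so more displacement of Bim peptide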
Mcl1 Bid PPI – Mcl-1/Bid interaction inhibition | Q07820 | inhibition, % at 21.7 µM | 220,000 compounds, 0.97% hits | TR-FRET Mcl-1/Bid-Dy647 peptide binding, 1536-well;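 active means compounds that cut the binding signal by more than half at the single screening dose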;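 further: His-tagged Mcl-1 with europium anti-His antibody binding Bid BH3 peptide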
Bim-Mcl-1 – human Bim-Mcl-1 interaction inhibition. 190,000 compounds, 0.1% hits. inhibition, % at 10 µM. Bead-based flow cytometry, Bim peptide-Mcl-1 binding; in the data active means inhibition above about 40%
BCLXL inh – inhibitors of human Bcl-xL. Q07817. GST-Bcl-xL / FITC-Bim BH3 peptide fluorescence polarization. inhibition, % at 10.9 µM. 320,000 compounds, 0.7% hits;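 active means inhibition above the mean of all tested compounds plus 3 SD, cutoff set per campaign, cut at about 30% in these data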;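 further: inhibitors lower millipolarization by displacing the labeled peptide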
Target sequence (Q07817 whole entry, looked up): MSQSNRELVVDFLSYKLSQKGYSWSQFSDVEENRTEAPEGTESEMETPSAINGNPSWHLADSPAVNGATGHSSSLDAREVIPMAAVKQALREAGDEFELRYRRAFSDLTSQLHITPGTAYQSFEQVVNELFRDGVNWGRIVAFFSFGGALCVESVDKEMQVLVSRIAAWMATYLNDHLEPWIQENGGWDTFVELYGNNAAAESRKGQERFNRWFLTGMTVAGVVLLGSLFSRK
Of the large screens only hits and unclear results are named; the others gave an inactive call.

Cc1cccc(NC(=O)COc2coc(CN3CCN(c4ccccc4)CC3)cc2=O)c1C	none (no result: Mcl1-Noxa inh, Mcl1 Bid PPI, Bim-Mcl-1)
O/N=C1/CCCSc2ccccc21	Mcl1-Noxa inh 86.1
CSc1cccc(NC(=O)OC2CCCCCCCCCCC2)c1	none (no result: Bim-Mcl-1)
COc1cc(C2Nc3cccc4cccc(c34)N2)ccc1O	none (no result: Mcl1-Noxa inh, Mcl1 Bid PPI, Bim-Mcl-1)
O=C(Nc1cccc(Cl)c1)c1cc(N=Nc2ccc([N+](=O)[O-])cc2Cl)ccc1O	Mcl1-Noxa inh 109, Mcl1 Bid PPI 100 (no result: Bim-Mcl-1)
CC(C)CNC(=O)CSc1nc2scc(-c3ccccc3)c2c(=O)[nH]1	Mcl1-Noxa inh 54
Cn1c(=O)c([N+](=O)[O-])c(Cl)c2ccccc21	none (no result: GLD-1 TGE inh, MCL1 BIM primary, BCLXL inh)
O=C(CN1C(=O)/C(=C/c2cccc(Br)c2)SC1=S)NC1=NCCS1	Mcl1-Noxa inh 55
ONC(=Nc1ccccc1Cl)c1c(F)cccc1F	none (no result: Mcl1-Noxa inh, Mcl1 Bid PPI, Bim-Mcl-1)
Cc1cccc(C)c1OCC1CNC(=O)O1 (centres undefined)	none (no result: Mcl1-Noxa inh, Mcl1 Bid PPI, Bim-Mcl-1)
CC(C)(C)NC(=O)COC(=O)CNC(=O)c1cc(Cl)cc([N+](=O)[O-])c1	none
N=C1SC(c2ccccc2)C(=O)N1c1ncc(Cc2ccccc2Cl)s1 (centres undefined)	none
Cc1c(NC(=O)Oc2ccccc2)sc(=S)n1C	none
O=C(CN1C(=O)S/C(=C\C=C\c2ccccc2)C1=O)Nc1ccc(O)cc1	Mcl1-Noxa inh 55
COc1cccc(Oc2cc(Cl)nc(N)n2)c1	none (no result: Mcl1-Noxa inh, Mcl1 Bid PPI, Bim-Mcl-1)
Cc1cccc(NC(=O)c2cc3cc([N+](=O)[O-])ccc3s2)n1	Mcl1-Noxa inh 59.7
CCOC(=O)c1c(C)c(C(=O)Nc2ccc(N(C)C)cc2)c(C)n1CC	Mcl1-Noxa inh 56
COc1ccc(-c2[nH]c(-c3ccc(C(=O)O)cc3)nc2-c2ccccc2)cc1	none
COc1ccccc1CN(Cc1cc2cc3c(cc2[nH]c1=O)OCCO3)Cc1nnnn1Cc1ccco1	BCLXL inh 32
CCOC(=O)c1sc(Nc2nc3cc4c(cc3s2)OCO4)cc1C	Mcl1-Noxa inh 65 (no result: Bim-Mcl-1)
CC1(C)CC(=O)c2cnc3c(C#N)cnn3c2C1	Mcl1 Bid PPI 53
CC(C)c1ccc(C2C3CSCC=C3C(C#N)=C(N)C2(C#N)C#N)cc1 (centres undefined)	none
O=C(Nc1ccccc1)C1=C[C@H](c2ccc(Br)cc2)C[C@H](OCc2ccc(CO)cc2)O1	none
O=c1c(N=Nc2ccc(O)cc2)c(-c2ccccc2)[nH]n1-c1ccc([N+](=O)[O-])cc1	Mcl1-Noxa inh 71, Mcl1 Bid PPI 60
COc1ccc(-n2c(O)c(/C=N/Nc3nc(C)cc(C)n3)c3ccccc3c2=O)cc1OC	none
COC(=O)c1sc(-c2ccc(C(C)(C)C)cc2)cc1NC(=O)c1ccccc1C(=O)O	Mcl1-Noxa inh 51 (no result: Bim-Mcl-1)
CCOc1ccc(NC(=O)CC2C(=O)Nc3ccccc3N2C(=O)c2ccccc2)cc1 (centres undefined)	none
COc1cccc(/C=N/NC(=O)c2ccc(CN3c4cccc5cccc(c45)S3(=O)=O)cc2)c1	none
CCNc1ccc(Br)cc(C(=O)/C=C/c2ccccc2Cl)c1=O	none (no result: Mcl1-Noxa inh, Mcl1 Bid PPI, Bim-Mcl-1)
CNNC(=O)C(=O)NNS(=O)(=O)c1ccccc1	Mcl1 Bid PPI 86
CCn1c(COc2cccc(C)c2)nnc1SCC(=O)CC(=O)Nc1ccccc1OC	none
Cc1ccc(S(=O)(=O)Nc2nc3ccccc3nc2NCc2ccco2)cc1	MCL1 BIM primary 43, BCLXL inh 40
O=C(CCCCCNC(=O)N1CCn2c1nc1ccccc12)NCCc1ccccc1	none (no result: Mcl1-Noxa inh, Mcl1 Bid PPI, Bim-Mcl-1)
CCOC(=O)N1CCC(NC(=O)c2cccc3c2C(=O)N(c2ccc(OC)cc2)C3)CC1	Mcl1-Noxa inh 56
C[C@H](CO)N1C[C@H](C)[C@@H](CN(C)S(=O)(=O)c2ccccc2)Oc2c(NS(=O)(=O)c3ccccc3)cccc2C1=O	none (no result: Mcl1-Noxa inh, MCL1 BIM primary, Mcl1 Bid PPI, Bim-Mcl-1, BCLXL inh)
COc1ccccc1N1C(=S)N=C(Nc2c(C)cccc2C)C12CCCC2	none (no result: Bim-Mcl-1)
COc1ccc(N2CCC(CNC(=O)Nc3ccc(OC)cc3OC)C2)cc1 (centres undefined)	Mcl1-Noxa inh 90
Cc1ccc(N2C(=O)C3C(C2=O)C(C(=O)c2ccc(Cl)cc2)N2CCCC32)cc1 (centres undefined)	GLD-1 TGE inh 46.2, MCL1 BIM primary 72.2, BCLXL inh 73.3
COc1ccc(OC)c(S(=O)(=O)NC(N)=NCCc2ccccc2OC)c1	none
Cc1ccc(C(C)C)cc1NC(=O)Nc1ccc([N+](=O)[O-])cc1	Mcl1 Bid PPI 85 (no result: Bim-Mcl-1)
COc1ccccc1C(=O)N1CCC(N2CCN(c3ccccc3)CC2)CC1	Mcl1 Bid PPI 56 (no result: Bim-Mcl-1)
Clc1ccc2c(N/N=C/c3cccc(Br)c3)ccnc2c1	Mcl1 Bid PPI 60.5
NC(=O)c1ccc(N=Nc2c(-c3ccccc3)[nH]n(-c3ccccc3)c2=O)cc1	none
Oc1ccc2ccccc2c1C1Nc2cccc3cccc(c23)N1	Mcl1-Noxa inh 51
O=C(Nc1cccc(S(=O)(=O)NC2=NCCCCC2)c1)c1cc(-c2ccccc2)nc2ccccc12	none
CCOc1ccccc1NC(=O)C(=O)CC(=O)c1ccc(OC)cc1	none (no result: Mcl1-Noxa inh, Mcl1 Bid PPI, Bim-Mcl-1)
Cc1ccc(N=Nc2ccc(O)c3ncccc23)cc1C	none
COc1ccc(-c2nnc3n2CCCCC3)cc1OC	none (no result: Mcl1-Noxa inh, Mcl1 Bid PPI, Bim-Mcl-1)
Nc1ccc(C2=Nc3cccc4cccc(c34)N2)cc1	Mcl1-Noxa inh 77.1 (no result: GLD-1 TGE inh, MCL1 BIM primary, BCLXL inh)
CCOC(=O)CSC1=NC(=O)/C(=C/c2ccc(Br)cc2)S1	none
COc1ccc(NC(=O)CN2C(=O)COc3ccccc32)cc1OC	none (no result: Mcl1-Noxa inh, Mcl1 Bid PPI, Bim-Mcl-1)
CCCOc1ccc(C(=O)Nc2ccc(NC(=O)c3cccs3)cc2)cc1	none (no result: Mcl1-Noxa inh, Mcl1 Bid PPI, Bim-Mcl-1)
COc1ccc(C(=O)O/N=C(/c2cccs2)C(C)(C)C)cc1	GLD-1 TGE inh 138 (no result: Bim-Mcl-1)
COc1cc(OC)c(NC(=O)CCCn2c(=O)oc3ccccc32)cc1Cl	none
CCOC(=O)CCCNC(=O)CCNC(=O)c1ccc(OCC)cc1	Mcl1-Noxa inh 66
ONc1cccnc1-n1nc(C(F)(F)F)cc1C(F)(F)F	BCLXL inh 38
CCOc1ccc2sc(NS(=O)(=O)c3ccc(OC)c(OC)c3)nc2c1	BCLXL inh 64
CN(CCO)c1nc(N)c2c(N)nc3c(c2c1C#N)CC(=O)N3Cc1cccs1	MCL1 BIM primary 41.4, BCLXL inh 35.8
Cc1cc(/C=N/Nc2ccc([N+](=O)[O-])cn2)c(C)n1-c1ccc(C(=O)O)cc1	Mcl1-Noxa inh 99, Mcl1 Bid PPI 66
O=C(Nc1ccc2c(c1)nc1n2CCN(C2CCCCC2)C1)c1ccco1	Mcl1-Noxa inh 84 (no result: GLD-1 TGE inh, MCL1 BIM primary, Bim-Mcl-1, BCLXL inh)
CCN(c1ccc(NC(=O)COC(=O)c2ccc(C)s2)cc1)C(C)C	Mcl1-Noxa inh 62.6
COC(=O)c1c(C)[nH]c(C(=O)OCC(=O)c2c(N)n(CC(C)C)c(=O)n(C)c2=O)c1C	none (no result: Mcl1-Noxa inh, MCL1 BIM primary, Mcl1 Bid PPI, Bim-Mcl-1, BCLXL inh)
CSc1nnc2ccc(-c3cccs3)nn12	Bim-Mcl-1 42
COc1ccc(CN2C(=O)Cc3c2nc(N)c2c(N)nc(N4CCOCC4)c(C#N)c32)cc1	MCL1 BIM primary 46.8, BCLXL inh 38.1 (no result: Bim-Mcl-1)
O=C(CC1SC2=NCCN2C1=O)Nc1ccc(Cl)cc1 (centres undefined)	none
